About 83,000 compounds went through this panel and 20% of them were active in at least one assay; those are over-represented in the sample as a whole.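 Compound tested at a single concentration for 48 hours in 96-well plates; a percent growth value below 10 was scored as active.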 Values without a mark were called inactive. Active and inactive are the calls of the source.

Assay in all cases: NCI-60 one-dose screen, 48 h (100 = growth as untreated, 0 = no growth, -100 = all killed)
Conditions in all cases: 10 µM unless noted

Test [1] concerns HCT-15 colon.
In test [2] the test system is HT29 colon.
The subject of test [3] is SNB-75 CNS.
Test [4] has as its system SNB-19 CNS.
For test [5], the system named is U251 CNS.
Test [6] concerns PC-3 prostate.
The subject of test [7] is SK-MEL-5 melanoma.
The subject of test [8] is UACC-62 melanoma.
Test [9] concerns LOX IMVI melanoma.
Test [10] relates to SK-MEL-28 melanoma.
The test system of test [11] is SK-MEL-2 melanoma.
Test [12] has as its system EKVX NSCLC.
For test [13], the system named is SN12C renal.
The test system of test [14] is UO-31 renal.
The subject of test [15] is TK-10 renal.
The test system of test [16] is ACHN renal.
Test [17] relates to A498 renal.
The test system of test [18] is CCRF-CEM leukemia.
The subject of test [19] is MOLT-4 leukemia.
In test [20] the test system is SR leukemia.

`C=C(C)[C@@H]1CC[C@]2(C(=O)OCCOCCOCC[P+](c3ccccc3)(c3ccccc3)c3ccccc3)CC[C@]3(C)[C@H](CC[C@@H]4[C@@]5(C)CC[C@H](OC(C)=O)C(C)(C)[C@@H]5CC[C@]43C)[C@@H]12`: the growth in test [1] was -81.3% (active); in test [2], -88.5% (active); in test [3], -87.2% (active); in test [4], -93.6% (active); in [5], -95.4% (active); in test [6] it was -90.2% (active). The growth in [7] is -98.5% (active); in test [8] it was -86.5% (active); in [9], -93.2% (active); in [10], -86.7% (active); in [11] it was -75.6% (active); in [12], -74.8% (active). For the same compound, the growth in test [13] is -89.9% (active); in [14], -95.1% (active); in [15], -87.1% (active); in test [16], -96.7% (active); in test [17], -94% (active); in test [18], -41% (active). In addition, the growth in [19] was -77.9% (active); in [20] it was -49.2% (active).

Regarding `COC(=O)c1ccc2c(c1)n(Cc1ccc3ccccc3c1)c[n+]2Cc1ccc2ccccc2c1`, the growth is 98.6% in test [1]; 10.1% in test [2]; 60.1% in [3]; 33.1% in test [4]; 32.9% in test [5]; 29.6% in test [6]. Besides, the growth in test [7] is 4.24% (active); in test [8], -15.9% (active); in test [9], 23.9%; in [10], 21.6%; in test [11], 5.59% (active); in test [12], 71%. Also, the growth is 38.4% in test [13]; 83.6% in test [14]; 49.1% in test [15]; 99% in test [16]; 80.5% in test [17]; 27.5% in [18]. The growth is 29.2% in [19] and -37.1% (active) in test [20].

With `COc1cc2cc(c1Cl)N(C)C(=O)C[C@H](OC(=O)[C@H](C)N(C)C(=O)CCS)C[C@]1(C)O[C@H]1[C@H](C)[C@@H]1C[C@@](O)(NC(=O)O1)[C@H](OC)/C=C/C=C(\C)C2`, the growth in test [1] is 11.2%; in [2] it was 0.342% (active); in [3], 21%; in test [4] it was 34%; in test [5], 10.2%; in test [6] it was 22%. Further, the growth was -33.1% (active) in test [7]; 36.8% in [8]; 13.6% in test [9]; 57.2% in test [10]; 20% in [11]; 38.8% in test [12]. The growth is 28.2% in [13]; 47.4% in test [14]; 62.4% in test [15]; 25.4% in [16]; -21.9% (active) in [17]; 16.2% in test [18]. Further, the growth in test [19] was 13.1%; in test [20], 12.2%.

For the compound `CCOC(=O)C(=Cc1c(-c2ccccc2)[nH]c2ccccc12)C(=O)OCC`, the growth is 36.5% in [1]; 31% in test [2]; 48.4% in test [3]; 106% in [4]; 52.9% in test [5]; -16% (active) in test [6]. The growth in test [7] was 41.6%; in [8], 43.5%; in test [9] it was 57.3%; in test [10], 62.5%; in [11], -3.76% (active); in test [12], 71.1%. Also, the growth in test [13] is 65.6%; in test [14], 33.5%; in test [15], 92.2%; in [16], 54%; in [17], 74.1%; in test [18], 4.23% (active). Moreover, the growth in test [19] was 1.38% (active); in test [20], 10%.

In the case of `COc1cc(NCC(=O)Nc2cc(Nc3ccc(C)cc3)ncn2)c(Cl)c(OC)c1Cl`, the growth in test [1] is 89.9%; in [2] it was 95.3%; in test [3], 78.4%; in test [4], 95.9%; in [5] it was 87.2%; in test [6] it was 69.1%. Moreover, the growth was 91.6% in test [7]; 75.3% in [8]; 84.5% in test [9]; 107% in test [10]; 103% in [11]; 82.1% in [12]. Also, the growth in test [13] is 88.1%; in [14], 62.1%; in [15], 121%; in test [16], 92.6%; in test [17] it was 84.9%; in [18], 81.8%. The growth was 60.8% in test [19] and 78.9% in [20].

Turning to `Cn1c2c(c3ccc(-c4ccn[nH]4)cc3c1=O)C(=O)c1ccccc1-2`, the growth in test [1] is 15.7%; in test [2], 18.9%; in test [3], 71%; in test [4], 27.4%; in test [5], 13.5%; in test [6], 63.2%. Moreover, the growth in [7] was 21.1%; in test [8], 47.9%; in test [9] it was 0.163% (active); in [10] it was 88.6%; in test [11], 118%; in test [12], 20.2%. In addition, the growth in [13] was 7.3% (active); in test [14], 19.2%; in [15] it was 71.6%; in [16] it was -8.82% (active); in [17], 60%; in test [18], 2.31% (active). Further, the growth in [19] was -1.45% (active); in test [20], 1.32% (active).

On to `O=CN1N=C(c2ccc(F)cc2)CC1c1cccc(Nc2ccnc3cc(C(F)(F)F)ccc23)c1` (stereo not given), for which the growth in test [1] was 58%; in test [2], 47.8%; in test [3], 92%; in test [4], 63.9%; in [5], 53.2%; in test [6], 41.8%. Moreover, the growth was -15.2% (active) in [7]; 53.4% in [8]; 40.2% in test [9]; 82.2% in test [10]; 54.2% in test [11]; 50.6% in [12]. The growth in [13] is 81%; in [14], 44.6%; in test [15], 62.7%; in [16] it was 54.4%; in test [17] it was 49.6%; in test [18] it was 44.8%. For the same compound, the growth was 23.1% in test [19] and 20.2% in test [20].

As to `COc1ccc(-n2cc(COc3ccc4c5ccnc(C)c5n(CC(C)C)c4c3)nn2)cc1`, the growth is 63.4% in test [1]; 16% in test [2]; 61.8% in [3]; 78.4% in test [4]; 69.9% in [5]; 55.6% in [6]. In addition, the growth in test [7] is 58.2%; in test [8], 71%; in [9], 77.3%; in [10] it was 87.4%; in [11] it was 87.7%; in test [12] it was 69%. In addition, the growth in test [13] is 77%; in [14] it was 71%; in test [15] it was 70.5%; in test [16] it was 64.6%; in test [17], 53.6%; in test [18], 72.9%. The growth in [19] is 24.4%; in [20], 22.6%.

(Values after PubChem BioAssay (NCI).)
